# PubChem BioAssay AID588351 (The Scripps Research Institute Molecular Screening Center, 2011)
# Among all 1,900 compounds or so, about 1,600 (84%) were called active.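 The calls were made as follows: active = mean activation above a set limit taken from the primary screen (cut at about 8% in these data); inactive = the rest.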 So high a share suggests a set chosen from earlier hits. The list is a sample of the results.
# Test: FXN GAA850 promoter activators in reporter cells, confirmation, cell-based, luminescence, HEK293 lucGAA850, triplicate (AID 588351);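 also: 0% = DMSO wells and 100% = 10 µM SAHA wells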
# Details: HEK293 lucGAA850 FXN promoter luciferase reporter, 24 h; at 6 µM; stronger effect = higher value
row,SMILES,activation
1,CC(C)(C)c1ccc(OC(=O)N2CCCCC2)cc1,35% (active)
